# In the supplement of paper PMC8728848:
# The sample as a whole holds a higher share of the strongest signals than the screen did.
# Columns and labels:
# Assay in all cases: glycan array binding signal (z-score within array); higher = stronger binding
# Conditions in all cases: glycan notation: IUPAC condensed, linker removed
# [1] = test system: Neu5Ac(a2-3)Gal(b1-3)GalNAc(b1-4)[Neu5Ac(a2-3)]Gal(b1-4)Glc
# Summary of the method: (§1)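 The binding signal is a Z-score computed within each array. Data were drawn from 3228 arrays in the Consortium for Functional Glycomics database, restricted to those with a known protein sequence. Scores were averaged over arrays of the same protein sequence at different concentrations or buffers, and over linkers, and negative values can be taken as non-binding.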
# [2] = test system: Neu5Ac(a2-3)Gal(b1-3)GalNAc(b1-4)[Neu5Ac(a2-8)Neu5Ac(a2-3)]Gal(b1-4)Glc
# Summary of the method: as §1
# [3] = test system: Neu5Ac(a2-3)Gal(b1-3)GlcNAc(b1-2)Man(a1-3)[GlcNAc(b1-4)][Neu5Ac(a2-3)Gal(b1-3)GlcNAc(b1-2)Man(a1-6)]Man(b1-4)GlcNAc(b1-4)GlcNAc
# Summary of the method: as §1
# [4] = test system: Man(a1-2)Man(a1-2)Man(a1-3)Man
# Summary of the method: as §1
# [5] = test system: Man(a1-2)Man(a1-2)Man(a1-6)[Man(a1-3)]Man
# Summary of the method: as §1
# [6] = test system: Man(a1-2)Man(a1-3)Man
# Summary of the method: as §1
# [7] = test system: Man(a1-2)Man(a1-3)[Man(a1-2)Man(a1-6)]Man(a1-6)[Man(a1-2)Man(a1-2)Man(a1-3)]Man(b1-4)GlcNAc(b1-4)GlcNAc
# Summary of the method: as §1
# [8] = test system: Man(a1-2)Man(a1-3)[Man(a1-2)Man(a1-6)]Man(a1-6)[Man(a1-2)Man(a1-2)Man(a1-3)]Man
# Summary of the method: as §1
# [9] = test system: Man(a1-2)Man(a1-3)[Man(a1-2)Man(a1-6)]Man
# Summary of the method: as §1
# [10] = test system: Man(a1-2)Man(a1-3)[Man(a1-6)]Man(a1-6)[Man(a1-2)Man(a1-3)]Man(b1-4)GlcNAc(b1-4)GlcNAc
# Summary of the method: as §1
# [11] = test system: Man(a1-2)Man(a1-6)[Man(a1-3)]Man(a1-6)[Man(a1-2)Man(a1-2)Man(a1-3)]Man(b1-4)GlcNAc(b1-4)GlcNAc
# Summary of the method: as §1
# [12] = test system: Man(a1-2)Man(a1-6)[Man(a1-3)]Man(a1-6)[Man(a1-2)Man(a1-2)Man(a1-3)]Man
# Summary of the method: as §1
# [13] = test system: Neu5Ac(a2-3)Gal(b1-3)GalNAc
# Summary of the method: as §1
# [14] = test system: Man(a1-3)[Man(a1-6)]Man(a1-6)[Man(a1-2)Man(a1-3)]Man(b1-4)GlcNAc(b1-4)GlcNAc
# Summary of the method: as §1
# [15] = test system: Neu5Ac(a2-3)Gal(b1-3)GlcNAc(b1-3)Gal(b1-3)GlcNAc
# Summary of the method: as §1
# [16] = test system: Man(b1-4)GlcNAc
# Summary of the method: as §1
# [17] = test system: MurNAc(b1-4)GlcNAc
# Summary of the method: as §1
# [18] = test system: Man(a1-3)[Man(a1-6)]Man(b1-4)GlcNAc(b1-4)[Fuc(a1-6)]GlcNAc
# Summary of the method: as §1
# [19] = test system: Man(a1-3)[Man(a1-6)]Man
# Summary of the method: as §1
# [20] = test system: Kdn(a2-3)Gal(b1-4)GlcNAc
# Summary of the method: as §1
substance,measurement,setting,value
AgI/II Vhelical-GFP (Streptococcus mutans),glycan array binding signal (z-score),[1],0.244
same,glycan array binding signal (z-score),[2],-0.256
same,glycan array binding signal (z-score),[3],1.2
Actinohivin (Actinomycete K97),glycan array binding signal (z-score),[4],3.74
same,glycan array binding signal (z-score),[5],16.1
same,glycan array binding signal (z-score),[6],1.82
same,glycan array binding signal (z-score),[7],3.83
same,glycan array binding signal (z-score),[8],12.4
same,glycan array binding signal (z-score),[9],1.78
same,glycan array binding signal (z-score),[10],3.51
same,glycan array binding signal (z-score),[11],6.4
same,glycan array binding signal (z-score),[12],8.54
"BambL (Burhholderia ambifaria), Q0B4G1",glycan array binding signal (z-score),[6],-0.316
"SpGH101 (Streptococcus pneumoniae), Q8DR60",glycan array binding signal (z-score),[6],-0.182
same,glycan array binding signal (z-score),[7],-0.2
"GspB (Streptococcus gordonii), Q939N5",glycan array binding signal (z-score),[13],4.52
AgI/IIC123-GFP (Streptococcus mutans),glycan array binding signal (z-score),[4],-0.465
same,glycan array binding signal (z-score),[9],0.368
same,glycan array binding signal (z-score),[14],-0.159
same,glycan array binding signal (z-score),[3],-0.265
same,glycan array binding signal (z-score),[15],-0.456
LcI (Legionella pneumophila),glycan array binding signal (z-score),[9],-0.584
same,glycan array binding signal (z-score),[16],0.079
same,glycan array binding signal (z-score),[17],0.332
same,glycan array binding signal (z-score),[3],-0.429
Epa22,glycan array binding signal (z-score),[18],-0.324
"Wza (Escherichia coli), P0A930",glycan array binding signal (z-score),[4],2.8
same,glycan array binding signal (z-score),[14],0.776
same,glycan array binding signal (z-score),[19],1.81
"SiiE (Salmonella typhimurium), A0A0H3NVH0",glycan array binding signal (z-score),[20],2.58
same,glycan array binding signal (z-score),[11],-0.297
